Sampled rows, rich in hits. Any-hit rate of the full collection: about 11%.
JMJD2A Tudor – JMJD2A Tudor domain (human) inhibition | actives 4.4% (n = 390,000) | AlphaScreen JMJD2A-Tudor / H3K4me3 peptide binding | Potency, µM (titrated, usually from 114 µM), inactives show at the top dose activity change, negative = inhibition, usual class: inhibitors; further: on the % scale 0 is the no-effect control and ±100 the full control effect; nearly all actives have a fitted effect of over 50% in size
PLK1 PBD inh – inhibitors of human PLK1 polo-box domain binding | Plk1 PBD binding of FITC phosphopeptide, fluorescence polarization | Potency, µM, for inactives: max response, negative = inhibition, hits mostly inhibitors | actives 2.8% (n = 360,000) | AID 720504; further: series mostly up to about 57 µM; on the % scale 0 is the no-effect control and ±100 the full control effect; nearly all actives have a fitted effect of over 65% in size
BAZ2B inh – blocks human BAZ2B. Q9UIF8. AlphaScreen BAZ2B-H3K14Ac peptide displacement. Potency, µM (series often up to 114 µM), for inactives: top-dose activity change, negative = inhibition, hits mostly inhibitors. actives 4.4% (n = 360,000). AID 504333; further: on the % scale 0 is the no-effect control and ±100 the full control effect; nearly all actives have a fitted effect of over 60% in size
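AlphaScreen displacement of biotin-H3(5-23)K14Ac peptide (50 nM final) from BAZ2B (50 nM final) in PBS pH 7.4, 0.01% Tween-20; complex preformed 30 min RT, then compounds (top 110 uM) 30 min RT, beads 20 min dark.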
HP1b chromo inh – HP1-beta chromodomain-methylated histone interaction inhibition. actives 0.56% (n = 390,000). AlphaScreen HP1-beta / biotin-H3K9me3 peptide binding. Potency, µM (series often up to 114 µM), inactives show top-dose activity change, negative = inhibition, usual class: inhibitors. P83916. AID 540317; further: nearly all actives have a fitted effect of over 70% in size
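Compound inhibition of the preformed complex between 50 nM HP1-beta and 50 nM biotinylated H3K9me3 peptide was read by AlphaScreen. Buffer was PBS pH 7.4 with 0.01% Tween-20. Incubations ran 30 min at room temperature, with 10 ug/mL donor/acceptor beads.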
VDR inhibitor – vitamin D3 receptor (human) inhibition; P11473; VDR-SRC2-3 peptide fluorescence polarization, 2 h; Potency, µM, for the others: max response, negative = inhibition, usual class: inhibitors; actives 0.93% (n = 400,000); AID 504847; further: on the % scale 0 is the no-effect control and ±100 the full control effect
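Compounds are added to VDR with labelled SRC2-3 coactivator peptide and held 2 h at room temperature. Inhibition of the VDR–peptide interaction is then read as a change in fluorescence polarization.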
G9a inh – inhibitors of human histone lysine methyltransferase G9a. AID 504332. actives 8.8% (n = 350,000). Q96KQ7. G9a H3K9 monomethylation, AlphaScreen, 2 h. Potency, µM (titrated, usually from 102 µM), inactives show at the highest dose activity, negative = inhibition, hits mostly inhibitors; further: on the % scale 0 is the no-effect control and ±100 the full control effect; nearly all actives have a fitted effect of over 75% in size
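G9a (20 nM) was preincubated 15 min with compound, then reacted 2 h at room temperature with 500 nM biotin-H3K9 peptide and 20 µM SAM. Monomethyl-H3K9 detected by AlphaScreen using anti-H3K9me1 antibody.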
TbPYK confirm – confirmation of Trypanosoma brucei pyruvate kinase inhibitors | recombinant TbPYK, Kinase-Glo ATP luminescence | shares compounds with PLK1 PBD inh | Potency, µM (doses to about 76.9 µM), inactives show at the highest dose activity change, negative = inhibition, hits mostly inhibitors | actives 67% (n = 890); further: on the % scale 0 is the no-effect control and ±100 the full control effect; nearly all actives have a fitted effect of over 70% in size
TbPYK orthogonal – TbPYK inhibition, orthogonal confirmation. shares compounds with PLK1 PBD inh. recombinant TbPYK, ADP-Glo luminescence, 60 min. Potency, µM (series often up to 76.9 µM), without a hit: top-dose activity change, negative = inhibition, hits mostly inhibitors. actives 62% (n = 890); further: on the % scale 0 is the no-effect control and ±100 the full control effect; nearly all actives have a fitted effect of over 75% in size
Starred values were filed as active, the others as inactive; ? = inconclusive; nt = not tested or not shown; [ ] = remark or other dose. The call rests on the fitted dose curve; in most records, active means well fitted curve in the direction sought with a large enough effect; inconclusive means small, poorly fitted or top-dose-only effect, or another doubt; inactive means no such curve, though single readings can be large; an effect the other way counts as inactive or inconclusive. Potency means the concentration at half of the fitted maximal effect.

SMILES	JMJD2A Tudor	PLK1 PBD inh	BAZ2B inh	HP1b chromo inh	VDR inhibitor	G9a inh	TbPYK confirm	TbPYK orthogonal
Cc1cc(C=C2C(=O)N(C)C(=S)N(C)C2=O)c(C)n1-c1cccnc1	-31%	2.1µM*	45µM*	-13%	?	8.9µM*	?	?
Cc1ccc(N2C(=O)NC(=O)/C(=C/c3ccoc3)C2=O)cc1	10µM*	2.7µM*	7.9µM*	10µM*	3%	nt	?	-29%
O=C1NC(=O)C(=Cc2ccc(OCC(=O)N3CCOCC3)cc2)C(=O)N1	-11%	27µM*	-4%	54%	0%	?	18µM*	?
CN(C)c1ccc(C=C2C(=O)NC(=O)NC2=O)cc1[N+](=O)[O-]	-14%[11.4 µM]	7.5µM*	nt	11%	-28%	?	16µM*	32µM*
O=C1CCC[C@H]2[C@H]3CCCN4CCCC(=CN12)[C@@H]34	nt	nt	nt	nt	-6%	nt	nt	nt
CCOC(=O)C1(c2ccccc2)CCN(Cc2cccc(C(=O)O)c2)CC1	-16%	1%	0%	22%	1%	-95%	nt	nt
Cc1cccc(N2C(=O)NC(=O)/C(=C/c3cc4c(cc3[N+](=O)[O-])OCO4)C2=O)c1	79µM*	5.3µM*	-28%	?	?	8.9µM*	20µM*	?
O=NN1CCCC1c1cccnc1 (centres undefined)	nt	nt	nt	nt	11%	17%[59 µM]	nt	nt
CCCCCn1c(=O)c(C(=O)Nc2ccccc2N)c(O)c2ccccc21	1%	-13%	2%	47%	-9%	30%	nt	nt
O=C1NC(=O)C(=Cc2ccc(SC3CCCCC3)o2)C(=O)N1	?	0.6µM*	45µM*	50µM*	?	11µM*	28µM*	40µM*
Cc1ccc(Cn2c(SCc3ccc(C(=O)NC4CCCC4)cc3)nc3ccncc32)cc1	-10%	nt	-2%	53%	1%	?	nt	nt
CCOC(=O)c1c(/N=C/C2C(=O)NC(=S)NC2=O)sc2c1CCC2	50µM*	23%	-19%	40%	?	?	?	?
O=C(NCCSc1c(-c2ccccc2)[nH]c2ccccc12)c1ccc(S(=O)(=O)N2CCOCC2)cc1	-18%	nt	-14%	23%	-4%	?	nt	nt
CON(C)C(=O)Nc1ccc(Br)cc1	nt	nt	nt	nt	10%	nt	nt	nt
COc1ccc2[nH]cc(C(=O)CN(C)C)c2c1	-21%	-5%	nt	24%	-22%	nt	nt	nt
CCN(CC)C(=O)c1ccc2c(c1)C1C=CCC1C(C(=O)O)N2 (centres undefined)	11µM*	7.5µM*	25µM*	28µM*	?	1.6µM*	4µM*	?
CC(=O)O[C@H]1CC[C@]2(C=O)C3CC[C@]4(C)[C@@H](C5=CC(=O)OC5)CC[C@]4(O)C3CC[C@]2(O)C1 (some centres undefined)	-8%	nt	nt	21%	-3%	nt	nt	nt
O=C1NC(=O)C(=Cc2ccc(-c3ccccc3[N+](=O)[O-])o2)C(=O)N1	?	1.3µM*	?	-1%	40µM*	nt	?	?
NCCCCN=C(N)N	nt	nt	nt	nt	11%	29%[12.7 µM]	nt	nt
CCOC(=O)c1c(C)n(Cc2ccc(F)cc2)c2ccc(O)cc12	?	-14%	-32%	-2%	-14%	-18%[12.7 µM]	?	18µM*
C=CCn1c(O)c(/C=C2/C=c3ccccc3=N2)c(=O)[nH]c1=S	-4%	?	-9%	24%	19%	nt	nt	nt
CCOC(=O)CSCCOc1ccc(C=C2C(=O)NC(=O)NC2=O)cc1OC	-19%	8.4µM*	?	31%	?	22µM*	16µM*	?
CN[C@H](CC(C)C)C(=O)N[C@H]1C(=O)N[C@@H](CC(N)=O)C(=O)N[C@H]2C(=O)N[C@H]3C(=O)N[C@H](C(=O)N[C@H](C(=O)O)c4cc(O)cc(O)c4-c4cc3ccc4O)[C@H](O)c3ccc(c(Cl)c3)Oc3cc2cc(c3O[C@@H]2O[C@H](CO)[C@@H](O)[C@H](O)[C@H]2O[C@H]2C[C@](C)(N)[C@H](O)[C@H](C)O2)Oc2ccc(cc2Cl)[C@H]1O	nt	nt	nt	nt	nt	38%[12.7 µM]	nt	nt
O=C1NC(=O)N(Cc2ccccc2)C(=O)/C1=C\c1ccco1	?	2.1µM*	40µM*	?	-3%	35µM*	32µM*	?
COc1ccc(CN2C(=O)NC(=O)/C(=C/c3ccc(OC)c(OC)c3OC)C2=O)cc1	9%	8.4µM*	-16%	16%	?	nt	28µM*	?
SMILES	JMJD2A Tudor	PLK1 PBD inh	BAZ2B inh	HP1b chromo inh	VDR inhibitor	G9a inh	TbPYK confirm	TbPYK orthogonal
COc1ccc(OC)c(N2C(=O)NC(=O)/C(=C\c3ccc([N+](=O)[O-])s3)C2=O)c1	28µM*	2.7µM*	28µM*	25µM*	?	8.9µM*	2.8µM*	?
O=C(O)c1c(C(=O)O)c(-c2ccc(Br)cc2)n2c1CSC2	-18%	-14%	-31%	17%	?	-19%	nt	nt
CCCN(CCC)[C@@H]1CCc2c(OC)cccc2[C@@H]1C	nt	nt	nt	nt	-12%	15%[59 µM]	nt	nt
CC(C)(C)c1ccc(C(=O)Nc2ccc3nc(SCC(=O)N4CCCC4)sc3c2)cc1	-21%	nt	-9%	45%	14%	5%[59 µM]	nt	nt
O=C1NC(=O)N(c2ccccc2)C(=O)/C1=C\C=C\c1ccccc1	-8%	1.2µM*	-5%	?	?	nt	13µM*	?
COc1cccc(C(=O)c2cn(CC(=O)Nc3cc(Cl)c(OC)cc3OC)c3nc(C)ccc3c2=O)c1	-15%	nt	5%	79%	19%	8%[59 µM]	nt	nt
O=C(O)CCn1cc(C=C2C(=O)NC(=O)NC2=O)c(-c2ccc(Br)cc2)n1	0%	2.7µM*	-30%	57%	-16%	10µM*	14µM*	28µM*
CCCCC(=O)N/N=C/c1c(O)n(C2CC2)c(=S)[nH]c1=O	-8%	0%	?	38%	7%	6%[59 µM]	nt	nt
CC(=O)Nc1ccc(C2CN(C)CC2C(=O)c2ccc(Cl)cc2)cc1 (centres undefined)	-20%	-5%	-19%	6%	10%	?	nt	nt
Cn1c(=O)oc2cc(S(=O)(=O)N3CCCC(C(=O)N4CCN(c5cccc(Cl)c5)CC4)C3)ccc21 (centres undefined)	-15%	nt	-12%	27%	-23%	?	nt	nt
CN1C(=O)C(=Cc2ccccc2Oc2ccc(Cl)c(F)c2)C(=O)N(C)C1=O	10%	4.2µM*	19%	132%	28µM*	-21%	?	-26%
COC1CC(C)C(OC)c2cc(O)cc(c2O)NC(=O)C(C)=CC=CC(C)C(OC(N)=O)C(C)=CC(C)C1OC (centres undefined)	89µM*	19µM*	nt	71µM*	?	nt	?	13µM*

High-throughput results from PubChem.
